NIH3T3 tox – NIH 3T3 cell cytotoxicity | 94,000 tested, 4.3% active | AID 1345082 | Potency, µM (doses to about 96.7 µM), for the others: at the top dose activity change, negative = cytotoxicity, most hits filed as inhibitors | NIH 3T3 viability, CellTiter-Glo ATP luminescence, 48-72 h; note: nearly all actives have a fitted effect of over 55% in size
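Cytotoxicity is measured as loss of cellular ATP: NIH 3T3 cells (400/well) are exposed to compound for 48 or 72 hr at 37 °C, then CellTiter-Glo luminescence is imaged after 10 min at room temperature.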
HEK293 tox – HEK 293 cell cytotoxicity; AID 1345083; HEK 293 viability, ATP luminescence (CellTiter-Glo), 48-72 h; 94,000 tested, 6.6% active; Potency, µM (highest dose often 115 µM), for the others: at the top dose activity change, negative = cytotoxicity, hits mostly inhibitors; note: nearly all actives have a fitted effect of over 60% in size
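Luminescence from cellular ATP, measured with CellTiter-Glo, indicates HEK 293 viability. Cells plated at 250 cells/well are treated with compound for 48 or 72 hr at 37 degree Celsius before reagent addition.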
GPT2 inh – GPT2 alanine aminotransferase inhibition. Potency, µM (top dose mostly 57.7 µM), without a hit: top-dose activity change, negative = inhibition, usual class: inhibitors. Recombinant GPT2, coupled pyruvate oxidase/HRP Amplex Red fluorescence. 100,000 tested, 0.25% active. AID 1671188; note: nearly all actives have a fitted effect of over 60% in size
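Inhibition is scored from Amplex Red fluorescence generated when pyruvate oxidase and HRP act on pyruvate released by GPT2. Reactions contain 10ng/uL enzyme, 250uM a-KG and 2mM L-alanine and run 30 min at room temperature.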
Luciferase inh – Photinus pyralis luciferase inhibition; P08659; purified P. pyralis luciferase, luminescence, biochemical; Potency, µM (titrated, usually from 115 µM), actives largely listed as inhibitors; 76,000 tested, 2.5% active; AID 1347043; note: nearly all actives have a fitted effect of over 65% in size
Target sequence (P08659 whole entry, looked up): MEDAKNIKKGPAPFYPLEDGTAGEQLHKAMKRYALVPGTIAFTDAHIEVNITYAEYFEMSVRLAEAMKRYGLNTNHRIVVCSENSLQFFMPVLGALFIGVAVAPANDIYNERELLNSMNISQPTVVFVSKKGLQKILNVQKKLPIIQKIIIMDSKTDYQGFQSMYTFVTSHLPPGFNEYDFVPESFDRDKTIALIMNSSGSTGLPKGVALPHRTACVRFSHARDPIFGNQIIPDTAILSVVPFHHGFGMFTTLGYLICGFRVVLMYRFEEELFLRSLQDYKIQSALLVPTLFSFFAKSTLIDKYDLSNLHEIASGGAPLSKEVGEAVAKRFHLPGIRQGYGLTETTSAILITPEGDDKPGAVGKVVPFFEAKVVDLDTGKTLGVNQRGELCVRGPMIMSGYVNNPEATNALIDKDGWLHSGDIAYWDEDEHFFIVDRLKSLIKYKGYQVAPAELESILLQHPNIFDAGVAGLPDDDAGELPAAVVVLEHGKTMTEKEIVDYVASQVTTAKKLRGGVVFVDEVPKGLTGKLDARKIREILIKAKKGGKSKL
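Biochemical qHTS: compound (6-point titration) added to 10uM D-luciferin plus 10uM ATP in Tris acetate pH 7.5 buffer with Mg, Tween-20 and BSA, then purified enzyme at 10nM; light output imaged.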
NPR1 antag – human Npr1 receptor antagonism. Potency, µM (highest dose often 46.3 µM), for inactives: at the top dose activity change, negative = inhibition, actives largely listed as inhibitors. HEK293 hNpr1 GloSensor cGMP, ANP-stimulated luminescence. 76,000 tested, 1.6% active. P16066; calls by dose curve; note: nearly all actives have a fitted effect of over 60% in size
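HEK293 cells stably expressing human Npr1 and cGMP GloSensor pGS-40F, loaded 2 h with 2% GloSensor reagent, given compound 30 min at room temperature. Luminescence read before and 20 min after 0.1 nM hNppA.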
Active calls of the source: *; i = inactive; ? = inconclusive; · = no result shown; [ ] = remark or other dose. Most compounds without a hit are left out; they make up all but 10% or so of the library. Unless noted, calls come from the whole dose curve; as a rule, active = well fitted curve in the direction sought with a large enough effect; inconclusive = small, poorly fitted or top-dose-only effect, or another doubt; inactive = no such curve, though single readings can be large; an effect the other way counts as inactive or inconclusive. % is set by controls: 0 for no effect and ±100 for the full control effect; potency is the fitted concentration of half-maximal effect.

SMILES	NIH3T3 tox	HEK293 tox	GPT2 inh	Luciferase inh	NPR1 antag
Cc1ccc(CNC(=O)c2ccc3c(c2)CN(CC2=Cc4ccccc4OC2)CCO3)cc1	?	28.2µM*	i	i	?
CNC(=O)CCn1ncc2cc(OC3CCc4cccc(-c5ccc(F)cc5)c43)ccc21 (configuration not stated)	?	63.1µM*	?	i	-19.3%[70.6 µM]
Cc1cn2nc(C(=O)N3CCC(C)CC3)cc2c(N(C)Cc2ccccc2)n1	35.5µM*	?	0.3%	i	17.2%
COCC(=O)N1CCCC(C(=O)NCc2ccc(F)cc2Cl)C1 (configuration not stated)	-2.3%	-3.5%	i[11.5 µM]	i	3.8%
OCc1ccc(-c2cc(-c3ccncc3)c3cncn3c2)cc1	39.8µM*	?	-7.0%[88.5 µM]	i	1.9%[70.6 µM]
CN(Cc1ccccc1)C(=O)CN1C(=O)COc2ccc(C(=O)COc3cccc(F)c3)cc21	-19.8%	?	i	i	0.8%
CN(CC(=O)N[C@H]1CCOC[C@H]1C1CCOCC1)Cc1ccccc1F	-15.6%	-4.6%	-0.3%	i	5.2%
COCC(=O)N(C1CCOCC1)C1CCN(C(=O)c2ccc(C)c(C)c2)CC1	i	?	-3.6%	i	7.6%
C[C@H]1[C@@H](O)[C@H](O)C2[C@]3(C)C([C@@H](O)[C@H]4OC(=O)[C@@H]1[C@@]24C)[C@](C)(O)C=C[C@H]3O[C@@H]1O[C@H](CO)[C@@H](O)[C@H](O)[C@H]1O (some centres not stated)	·	·	i	·	·
Cn1nc(C2CCCC2)cc1NC(=O)Cc1ccc(F)cc1	?	?	-6.8%[88.5 µM]	·	·
CC(C)N1CC[C@H](c2nc3ccc(C#N)cc3[nH]2)C1	-11.2%[230 µM]	-28.8%[230 µM]	i	39.8µM*	-13.2%[70.6 µM]
CC(=O)NCc1nnc2n1C(C(=O)Nc1cccc(Cl)c1)CC2 (configuration not stated)	-19.9%	2.6%	0.9%	·	·
COc1ccc(Cl)cc1C(=O)NCc1nnc2c(-c3nc(C(C)C)no3)cccn12	-5.9%	i	-21.8%	i	-3.0%
O=C(c1ccccc1Cl)N1CCN(c2cc(-c3ccccc3)[nH]n2)CC1	?	20µM*	?	i	-12.9%
Fc1ccc(Nc2cc3c(cn2)CN(Cc2ccccc2)CCN3)cc1	31.6µM*	-97.3%[172 µM]	?	?	-21.2%[70.6 µM]
COc1ccc(C(=O)NC2CCCc3c2[nH]c2c(Cl)cccc32)cc1OC (configuration not stated)	?	?	i	i	-25.7%
COc1ccc(-c2noc([C@@H]3C[C@@H](O)CN3Cc3ccccn3)n2)cc1	35.5µM*	?	2.2%[88.5 µM]	?	?
COc1ccc(C(=O)N2CC[C@H]3C(=O)NCCCCCCN(Cc4ccncc4)[C@@H]3C2)c(OC)c1	-11.1%	3.2%	i	i	8.8%
O=C(NCCN1CCOCC1)C1CCc2ncc(-c3ccc(F)cc3)n2C1 (configuration not stated)	-8.6%	i	-0.9%	i	2.4%
Cc1ccc(F)cc1NC(=O)c1cc(-c2ccc[nH]2)n[nH]1	-29.3%	?	i	39.8µM*	-6.9%
CN(C)c1cc(=O)c2ccnc(-c3ccc(O)c(F)c3)c2o1	31.6µM*	0.4%[172 µM]	i	i	-1.8%[70.6 µM]
Cc1oc2ccn(Cc3ccccc3F)c(=O)c2c1C(=O)NCc1cc(F)cc(F)c1	?	35.5µM*	i	i	-4.3%
CC(C)Oc1cccc(-c2nnc(CCC(=O)NC(C)c3ccccc3)c(=O)[nH]2)c1 (configuration not stated)	-27.4%	?	-10.4%	i	-0.1%
COc1ccc(N2CCN(C(=O)COc3ccc(-c4nnc5n4CCCC5)cc3)CC2)cc1	-16.4%	?	-23.5%	i	0.3%
CNC(=O)[C@@H](c1ccccc1)N1CCC[C@H]1C(=O)NC1CCCCC1	i	4.4%[172 µM]	-4.9%[88.5 µM]	i	-1.9%[70.6 µM]
SMILES	NIH3T3 tox	HEK293 tox	GPT2 inh	Luciferase inh	NPR1 antag
CN(C)c1ccc(-c2ccnc(N[C@H]3CO[C@H]4[C@@H]3OC[C@@H]4NC(=O)NCc3ccccc3)n2)cc1	22.4µM*	31.6µM*	2.0%	?	-12.3%
COc1ccccc1-c1cccc(C(=O)N2CCC[C@H]2C(=O)NC2CC2)c1	-1.0%	2.8%	i	·	·
Cn1ncc2c(C(=O)N3CCN(Cc4ccccc4)CC3)cc(-c3ccc([S+](C)(=O)[O-])cc3)nc21	?	-20.6%	-16.3%	·	·
O=C(NC1CCCN(c2ccc3nnc(C4CC4)n3n2)C1)c1ccc(C(F)(F)F)cc1 (configuration not stated)	-10.3%	-12.8%	·	·	·
CC(=O)NC1(C)CN(Cc2ccc(-c3cccc(C(F)(F)F)c3)s2)C1	44.7µM*	63.1µM*	-11.5%[88.5 µM]	12.6µM*	?
O=C(Cn1ccn2nc3c(c2c1=O)CCCC3)Nc1ccccc1	i	?	-5.9%	i	5.1%
O=C(O)CCC(=O)N1CCC2(CC1)Cc1ccccc1N(C(=O)c1ccc(Cl)cc1)C2	31.6µM*	i	-12.7%	·	·
COc1ccc(CCc2nc3nccc(-c4ccc5c(c4)OCCCO5)n3n2)cc1OC	?	44.7µM*	-1.2%	?	-5.3%
COCCNc1ncc(-c2cccc(N[S+](C)(=O)[O-])c2)c2c1OCC2	?	?	i	63.1µM*	3.0%[70.6 µM]
CC(C)CNC(=O)C1COC2(CCN(C(=O)c3ccccc3F)CC2)N1C(=O)c1cccc(F)c1 (configuration not stated)	-1.5%	2.6%	i	i	3.2%
O=C1NCCCCCCN(C(=O)CC2CCCCC2)[C@H]2C[C@H](c3nc(Cc4ccccc4)no3)C[C@@H]12	35.5µM*	?	3.3%	i	-7.8%
O=C(Cc1cccc(Cl)c1)N1CCC2(COc3ccncc3[S+](=O)([O-])N2)C1 (configuration not stated)	-15.9%	-17.0%	-2.2%	·	·
COc1ccc(CN2CC(c3ncc4c(-c5ccccc5)nccn34)C2)cc1O	89.1µM*	?	0.4%[88.5 µM]	i	-24.9%[70.6 µM]
COCc1ccc2c(c1)c(OC(C)(C)C(=O)N1CCN(CCO)CC1)nn2Cc1cccnc1	35.5µM*	i	0.4%	i	8.4%
COc1ccc(C(=O)N[C@@H]2CN(Cc3cccc(OC)c3)CCC[C@H]2O)cc1	-22.6%[174 µM]	-25.9%[172 µM]	4.1%[88.5 µM]	i	-2.1%[70.6 µM]
O=S(=O)(c1ccc(F)cc1)N1CCC(OC2CCN(Cc3ccccc3)CC2)CC1	?	?	i	i	-0.1%
COc1cccc(Nc2cc(-c3cccs3)nc3c(C)noc23)c1	79.4µM*	100µM*	2.3%[88.5 µM]	i	-9.8%[70.6 µM]
COCc1cc(C[C@@H]2CC[C@H](O)[C@@H](CNS(=O)(=O)c3ccccc3)O2)no1	-18.9%[174 µM]	-9.4%[172 µM]	-18.1%[88.5 µM]	i	4.7%[70.6 µM]
Cc1ccc(CCNC(=O)c2cc3c(=O)[nH]c(C)cn3n2)cc1	-9.8%	-6.0%	-1.3%	?	2.0%
COc1ccc(-c2ccnc(-c3nnc(C)n3C(C)C)c2)cc1OC	100µM*	-11.2%[172 µM]	4.1%[88.5 µM]	i	2.3%[70.6 µM]
O=C(C[C@@H]1CCNC[C@@H]1Cc1cc(-c2ccccc2)on1)NC1CCCCC1	?	100µM*	i	i	-9.8%[70.6 µM]

Screens as filed in PubChem BioAssay.
